Compound activity as filed in PubChem BioAssay.
CHO-K1 Ca ag – counter-screen for M1 agonists: effect in parental CHO-K1 cells | Fluo-8 calcium fluorescence; scaled to maximal ATP response, vehicle zero | 360,000 compounds, 0.48% hits | activation, % at 3 µM; in the data active means activation above about 15%;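 further: untransfected CHO-K1 host cells lacking M1 receptor as counterscreen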
CHO-K1 Ca PAM – nonselective calcium activators in parental CHO-K1 cells, primary screen, counter-screen for M1 PAM project, cell-based, Fluo-8 calcium fluorescence, full deck, 1536-well | AID 602247, 2012 | activation, % at 3 µM | ATP EC20; 0% at ATP EC20, 100% at ATP max | 360,000 compounds, 0.02% hits;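 active means activation above the run cutoff, the mean activation of all test compounds plus 3 SD, cut at about 40% in these data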;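 further: peak over basal fluorescence ratio in a 140 s read after ATP addition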
CHO-K1 Ca antag – counter-screen for M1 antagonists: effect in parental CHO-K1 cells | AID 602250 | 360,000 compounds, 0.6% hits | ATP-induced calcium, Fluo-8 fluorescence | inhibition, % at 3 µM;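 active means inhibition above a per-plate cutoff, the plate's mean sample inhibition plus 3 SD, cut at about 24% in these data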;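 further: 0% = DMSO plus EC80 ATP and 100% = DMSO alone without ATP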
M1 PAM – human M1 muscarinic receptor positive allosteric modulators, primary screen, CHO-K1 cells, Fluo-8 calcium fluorescence, 1536-well. CHO-K1 hM1, ACh EC20; 0% = ACh EC20, 100% = maximal ACh. activation, % at 3 µM. 360,000 compounds, 0.088% hits. AID 588819, 2011; in the data active means activation above about 19%, passing the limit was not always enough
Target sequence (P11229 whole entry, looked up): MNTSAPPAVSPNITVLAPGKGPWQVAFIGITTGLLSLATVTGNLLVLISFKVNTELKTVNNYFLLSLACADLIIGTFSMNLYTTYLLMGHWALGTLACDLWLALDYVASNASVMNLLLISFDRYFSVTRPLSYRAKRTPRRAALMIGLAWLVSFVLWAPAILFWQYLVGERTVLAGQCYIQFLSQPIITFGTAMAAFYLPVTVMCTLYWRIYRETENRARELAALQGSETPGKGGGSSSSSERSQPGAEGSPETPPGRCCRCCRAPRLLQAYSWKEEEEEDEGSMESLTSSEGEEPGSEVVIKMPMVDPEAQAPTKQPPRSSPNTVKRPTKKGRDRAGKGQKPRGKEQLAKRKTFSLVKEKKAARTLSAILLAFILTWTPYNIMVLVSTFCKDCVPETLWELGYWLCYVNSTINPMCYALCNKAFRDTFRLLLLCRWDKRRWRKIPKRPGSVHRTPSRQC
M1 antag – human M1 muscarinic receptor antagonists, primary screen, CHO-K1 cells, Fluo-8 calcium fluorescence, 1536-well. 360,000 compounds, 1.3% hits. inhibition, % at 3 µM. Muscarinic acetylcholine receptor M1 (Homo sapiens), P11229. CHO-K1 hM1, ACh EC80 antagonist;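 active means percent inhibition above its own plate's cutoff, namely the mean of that plate's compound wells plus 3 SD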;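 further: peak over basal fluorescence ratio during 140 s after agonist addition; 0% = ACh EC80 plus DMSO and 100% = DMSO alone without agonist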
M1 ag – human M1 muscarinic receptor agonists, primary screen, Fluo-8 calcium fluorescence, CHO-K1 cells, HTS. CHO-K1 hM1, agonist mode; 0% DMSO, 100% acetylcholine EC100. activation, % at 3 µM. 360,000 compounds, 0.33% hits. AID 588814, 2011;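 active means activation above the run's mean compound activation plus 3 SD, cut at about 16% in these data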;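 further: peak over basal fluorescence ratio within a 140 s kinetic read after compound addition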
Starred values were filed as active, the others as inactive; . = no result shown; ! = not active in a repeat. Compounds with a hit are over-represented: about 2.3% of the library has one in this group of screens.

SMILES | CHO-K1 Ca ag | CHO-K1 Ca PAM | CHO-K1 Ca antag | M1 PAM | M1 antag | M1 ag
COc1ccc(C(=O)C2CCCN(Cc3cccc4c3OCO4)C2)cc1OC (centres undefined) | -0.3 | 9.3 | -7.6 | -32.4 | 29.2* | -13.0
Cc1ccc(OCCCCn2ccnc2)c([N+](=O)[O-])c1 | 1.6 | 5.7 | 0.6 | -3.6 | 1.6 | -12.0
Cc1cccc2cc(CN(CCN3CCOCC3)C(=O)Nc3ccccc3F)c(=O)[nH]c12 | 0.7 | -14.3 | 30.0* | 0.7 | -7.6 | -4.3
COc1cc(C(=O)NN2C(=O)NC3(CCC(C)CC3)C2=O)ccc1OC(F)F (centres undefined) | 5.2 | -11.6 | 22.4 | 2.6 | 4.8 | -3.3
Cn1c(Oc2ccc(Cl)cc2)c(C=O)c2ccccc21 | -0.2 | -9.1 | 27.3* | -2.2 | -5.1 | -5.9
CC1=NN(c2ccccc2)C(c2ccco2)C1 (centres undefined) | -0.4 | 6.0 | -7.6 | 9.5 | -15.0 | -1.5
Cc1ccc(Cn2nc(C)c(NC(=O)CCCn3nc([N+](=O)[O-])c(Cl)c3C)c2C)cc1 | 0.3 | 18.2 | -18.8 | 21.1* | -17.4 | -1.6
CN(c1ccc(F)cc1)S(=O)(=O)c1ccc(Cl)c(C(=O)Nc2ccncc2)c1 | 9.5 | -23.7 | 33.8* | -17.8 | 34.2* | -0.2
COc1ccc(-n2nc(C(=O)NCC(=O)N3CCOCC3)c3ccccc3c2=O)cc1OC | 2.9 | 14.8 | -14.9 | 2.8 | -6.4 | -3.5
COc1ccc(NC(=O)COC(=O)c2c3c(nc4ccccc24)CCCC3)cc1 | 3.8 | -3.0 | 1.5 | -9.0 | 32.0* | 0.0
CCc1ccc(C2C(C#N)=C(N)SC(N)=C2C#N)cc1 | 21.4* | -4.4 | -9.6 | -18.4 | 20.0 | 17.2*
CCN(CC)CCCN(C(=O)c1ccc(F)cc1)c1nc(-c2ccc(OC)cc2)cs1 | 1.3 | 14.6 | -4.4 | -1.5 | -1.8 | -7.8
Cc1ccc(S(=O)(=O)NNc2ccccc2)cc1 | -0.3 | -3.8 | 16.5 | 4.8 | -6.8 | -0.3
Clc1ccc(-c2nc3ccc(Br)cn3c2Cc2ccsc2)cc1 | -0.2 | 6.2 | 0.3 | -4.0 | -5.9 | -5.6
CC(=O)OCCCN(C)CC/C=C1/c2ccccc2CSc2ccccc21 | 1.9 | 10.8 | -4.7 | -24.9 | 74.5* | -6.1
OC1C(O)C(O)C(O)C(O)C1O (centres undefined) | -0.4 | 8.2 | -2.0 | -1.1 | 99.9*! | -1.4
CC12CNCC(C)(CN(C(c3ccccc3)c3ccccc3)C1)C2 | -0.4 | -5.0 | 15.0 | -22.2 | 58.9* | -5.7
O=C(NCc1ccc2c(c1)OCO2)c1cc(-c2ccccc2)nn1CC1CC(c2cccnc2)=NO1 (centres undefined) | 3.1 | 7.1 | -11.1 | -5.4 | 1.6 | -5.4
O=C(OCc1ccccc1)N1Cc2ccnnc2CC1c1ccccc1Br (centres undefined) | 0.3 | 0.1 | 32.5* | -1.2 | 8.7 | -4.7
COc1ccc(NC(=O)c2cccc(N3C(=O)C4C5C=CC(C5)C4C3=O)c2)c(OC)c1 (centres undefined) | 1.5 | 4.0 | -11.9 | 1.4 | -6.4 | -1.7
C=C(C)CNC(=S)N/N=C(\C)c1ccc(-n2ccnc2)cc1 | 5.2 | 11.8 | -19.2 | -1.8 | -4.4 | -2.4
COc1ccc(-c2csc(NC(=O)C3=NN(c4ccccc4)C(=O)CC3)n2)cc1 | 9.1 | 12.2 | 10.1 | -17.9 | 24.0* | -6.3
CCc1ccc(Nc2cc(=O)n(C3CCCCC3)c(=O)[nH]2)cc1 | 19.0* | 3.5 | 3.4 | -3.2 | 11.8 | 19.7*
O=C1c2ccccc2C(=O)N1CCSC(=S)N1CCOCC1 | 0.4 | 7.5 | -16.4 | 5.3 | -13.2 | -4.3
COc1ccc(OCCCC(=O)Nc2nccs2)cc1 | 1.2 | -5.0 | 4.7 | 9.4 | -14.9 | -1.1
SMILES | CHO-K1 Ca ag | CHO-K1 Ca PAM | CHO-K1 Ca antag | M1 PAM | M1 antag | M1 ag
N#Cc1ccc(C(=O)Nc2nnc(-c3cccs3)o2)cc1 | 0.1 | 8.8 | -5.1 | 10.5 | -9.4 | -1.1
Cc1[nH]oc(=O)c1N=Nc1ccc2[nH]c(=O)[nH]c2c1 | 2.0 | -5.9 | -3.9 | -0.6 | 11.0 | 3.0
Cc1nc2scc(C)n2c(=O)c1S(=O)(=O)NCC1CCN(Cc2ccc(Cl)cc2)CC1 | 0.8 | 4.3 | -5.2 | -23.4 | 44.0* | -6.0
CSc1ncc(CN2CCN(CC=C(C)C)C(CCO)C2)cn1 (centres undefined) | 0.4 | 12.2 | -0.8 | -13.7 | 27.4* | -9.7
O=C(Nc1ccccc1N1CCOCC1)c1ccccc1NS(=O)(=O)c1ccc(F)c(F)c1 | 8.9 | -6.1 | 24.1* | -1.5 | -12.7 | 13.8
O=C(c1ccco1)N(CCC(c1ccccc1)c1ccco1)Cc1ccc(F)cc1 (centres undefined) | 0.8 | 1.2 | -8.4 | 1.7 | 0.6 | -2.8
Cc1noc(C)c1NC(=O)N(C)C[C@H]1OCCCC[C@@H](C)Oc2ccc(NC(=O)Nc3ccc(F)cc3)cc2C(=O)N([C@@H](C)CO)C[C@H]1C | 0.1 | 6.5 | 3.4 | 6.3 | -9.9 | -4.7
CN1COc2ccc3ccccc3c2C1 | 0.0 | -4.0 | 4.5 | -0.5 | 7.3 | -3.2
CN[C@H](C)C(=O)NC[C@H]1O[C@@H](n2cnc3c(N)ncnc32)[C@H](O)[C@@H]1O | 0.1 | 6.8 | 2.6 | -5.6 | 2.6 | -1.0
CCN(CC)CC(=O)N1N=C(c2cccs2)CC1c1ccco1 (centres undefined) | -0.2 | -6.2 | -0.2 | -20.8 | 50.9* | -5.2
COc1ccc(C(=O)NC2CCCc3c2cnn3-c2cccc(C)c2C)o1 (centres undefined) | 10.1 | -15.8 | 5.3 | 1.1 | 4.2 | 2.1
CC(=O)N1CC(C(=O)Nc2ccc3c(c2)OCO3)Oc2ccccc21 (centres undefined) | 1.4 | -19.6 | -1.9 | 11.8 | -23.4 | 2.6
NS(=O)(=O)c1ccc(NC(=O)CN2CCc3ccccc3C2)cc1 | 1.1 | 5.6 | -21.8 | -0.7 | -1.8 | -11.5
CCCCNC(=O)COC(=O)c1c2c(nc3ccccc13)CCC2 | 2.6 | -7.8 | 10.1 | -10.2 | 9.4 | -6.9
CCOC(=O)c1c(NC(=O)c2c(C(=O)O)cccc2[N+](=O)[O-])sc2c1CCCC2 | 0.1 | 3.8 | -11.6 | 9.6 | -14.1 | -2.3
CCOC(=O)C1=CCN(S(=O)(=O)c2ccc(Cl)cc2)C1c1ccc(C)cc1 (centres undefined) | 0.1 | -8.0 | 24.4* | -1.3 | 0.1 | -3.9
Cc1ccc(Cl)cc1N1CCN(C(=O)C2CCN(S(=O)(=O)c3cccnc3)CC2)CC1 | 7.8 | -9.5 | 15.7 | -7.5 | 17.6 | 1.9
c1ccc(CN2CCN(CCOCCOc3ccc4c(c3)CCC4)CC2)cc1 | 12.9 | 4.5 | -11.1 | -18.7 | 29.2* | -3.2
Cc1ccc(C(C)NC(=O)/C(C#N)=C\c2c(C)[nH]c3ccccc23)cc1 (centres undefined) | 7.3 | 12.2 | -10.5 | -0.2 | 11.9 | 20.7*
COc1ccc(CNS(=O)(=O)c2c(C(=O)N3CCCCCC3)c(C)n(C)c2C)cc1 | 0.2 | 3.5 | 26.0* | 3.5 | -15.8 | -1.1
